According to PubChem BioAssay (Tox21):
Values joined by “and” are separate entries in the source; they are usually repeats but may differ in a detail not shown here. Equal entries are not always repeated. Inconclusive results are not listed. Active and inactive are the calls of the source. Unless noted, calls come from the whole dose curve; as a rule, active = well fitted curve in the direction sought with a large enough effect in the repeat runs; inconclusive = weak or mixed curves; inactive = no such curve, though single readings can be large; an effect the other way counts as inactive or inconclusive.

Columns and labels:
[1] = molecular target: Aryl hydrocarbon receptor (Homo sapiens) (UniProt P35869); test: qHTS assay to identify small molecule that activate the aryl hydrocarbon receptor (AhR) signaling pathway (AID 743085); conditions: HepG2 AhR-luc (HG2L7.5c1), luciferase, 24 h; series mostly up to 70.3 µM; note: nearly all actives have a fitted effect of over 15% in size; note: potency is the fitted concentration of half-maximal effect;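 for activation: HG2L7.5c1 human HepG2 liver cells with stably integrated DRE-driven firefly reporter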
In short: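 Cell line HG2L7.5c1 (human hepatoma, 20× DRE-luc). Plated, 5 h 37C, compound/DMSO added, 24 h 37C. CellTiter-Fluor 30 min 37C → fluorescence; then ONE-Glo 30 min RT → luminescence.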

[2] = qHTS assay to identify small molecule that activate the aryl hydrocarbon receptor (AhR) signaling pathway - cell viability counter screen (AID 743086); conditions: HepG2-AhR-luc viability, CellTiter-Fluor, 24 h; series mostly up to 70.3 µM; note: nearly all actives have a fitted effect of over 45% in size; note: potency is the fitted concentration of half-maximal effect
In short: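 HepG2-AhR-luc (HG2L7.5c1) cells, 4000/well, treated 24 h at 37 C with compound; viability measured as CellTiter-Fluor fluorescence after 30 min in the same wells as the luciferase read.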

[3] = molecular target: Peroxisome proliferator-activated receptor gamma (Homo sapiens) (UniProt P37231); test: qHTS assay to identify small molecule agonists of the peroxisome proliferator-activated receptor gamma (PPARg) signaling pathway (AID 743094; active = well fitted activation curve with a large enough effect in the signal ratio in the repeat runs, not every such curve was filed as active; the % refers to the signal ratio); conditions: HEK293H PPARg-UAS-bla, beta-lactamase FRET ratio, 17 h; series mostly up to 57 µM
In short: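 Following 5 h plating at 37C, PPARg-bla HEK293H cells receive compound or DMSO for 17 h; fluorescence intensity is recorded after LiveBLAzer B/G loading for 1 h at room temperature.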

[4] = qHTS assay for small molecule agonists of the antioxidant response element (ARE) signaling pathway (AID 743202; active = well fitted activation curve with a large enough effect in the signal ratio in the repeat runs, not every such curve was filed as active; the % refers to the signal ratio; note: potency is the fitted concentration of half-maximal effect); conditions: HepG2 ARE-bla reporter, beta-lactamase FRET, 16 h; series mostly up to 73.3 µM
In short: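 Agonist mode reporter screen: HepG2 cells with ARE-controlled beta-lactamase are incubated with test compounds for 16 h at 37 C, and beta-lactamase activity is measured as fluorescence of cleaved B/G FRET substrate.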

[5] = qHTS assay for small molecule agonists of the antioxidant response element (ARE) signaling pathway - cell viability counter screen (AID 743203; calls by dose curve; note: nearly all actives have a fitted effect of over 55% in size; note: potency is the fitted concentration of half-maximal effect); conditions: ARE-bla HepG2 viability, CellTiter-Glo luminescence, 16 h; series mostly up to 73.3 µM
In short: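 Compounds in DMSO were pinned onto ARE-bla HepG2 cells plated 5 hrs earlier at 2,000 cells/well. Sixteen hours later at 37C/5% CO2, CellTiter-Glo was added and luminescence measured after 30 min at room temperature.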

[6] = qHTS assay for small molecule activators of the heat shock response signaling pathway - cell viability counter screen (AID 743209); conditions: HSE-bla HeLa viability, CellTiter-Glo luminescence, 5 h; series mostly up to 62.6 µM; note: nearly all actives have a fitted effect of over 50% in size; note: potency is the fitted concentration of half-maximal effect
In short: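 Counter screen for cytotoxicity in HeLa HSE-bla reporter cells. Treatment was 5 h at 37 C; viability was detected by luminescent ATP assay (CellTiter-Glo) in the same wells as the beta-lactamase read.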

[7] = molecular target: Peroxisome proliferator-activated receptor gamma (Homo sapiens) (UniProt P37231); test: qHTS assay to identify small molecule antagonists of the peroxisome proliferator-activated receptor gamma (PPARg) signaling pathway (AID 743191; calls by dose curve; note: nearly all actives have a fitted effect of over 30% in size; note: potency is the fitted concentration of half-maximal effect); conditions: HEK293H PPARg-UAS-bla, beta-lactamase ratio, antagonist, 17 h; series mostly up to 62.6 µM
In short: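 GeneBLAzer PPARg UAS-bla HEK293H cells, 5 h post-plating, exposed to compounds 17 h at 37C. LiveBLAzer B/G FRET substrate added for 1 h at room temperature; beta-lactamase reporter read by fluorescence intensity.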

[8] = qHTS assay for small molecule activators of the heat shock response signaling pathway (AID 743210; active = well fitted activation curve with a large enough effect in the signal ratio in the repeat runs, with a control signal flat, not every such curve was filed as active; the % refers to the signal ratio; note: potency is the fitted concentration of half-maximal effect;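 for activation: HeLa cells with beta-lactamase reporter driven by heat shock elements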); conditions: HeLa HSE-bla reporter, beta-lactamase ratio, 5 h; series mostly up to 62.6 µM
In short: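 Quantitative high-throughput format using an engineered HeLa line in which heat shock response elements drive beta-lactamase; after 5 h with compound, cells received a B/G FRET substrate and fluorescence was read.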

[9] = qHTS assay to identify small molecule antagonists of the peroxisome proliferator-activated receptor gamma (PPARg) signaling pathway - cell viability counter screen (AID 743194); conditions: PPARg-bla HEK293H viability, CellTiter-Glo luminescence, 17 h; Potency: co-treated with 50 nM rosiglitazone unless noted; series mostly up to 62.6 µM; note: nearly all actives have a fitted effect of over 55% in size; note: potency is the fitted concentration of half-maximal effect
In short: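 Cytotoxicity counter screen in PPARg-bla HEK293H cells, same wells as reporter assay. Compounds plus 50 nM rosiglitazone (final) for 17 h at 37 C, then viability read by CellTiter-Glo luminescence.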

Measured: Potency

Aryl hydrocarbon receptor (Homo sapiens), sequence (P35869 whole entry, looked up): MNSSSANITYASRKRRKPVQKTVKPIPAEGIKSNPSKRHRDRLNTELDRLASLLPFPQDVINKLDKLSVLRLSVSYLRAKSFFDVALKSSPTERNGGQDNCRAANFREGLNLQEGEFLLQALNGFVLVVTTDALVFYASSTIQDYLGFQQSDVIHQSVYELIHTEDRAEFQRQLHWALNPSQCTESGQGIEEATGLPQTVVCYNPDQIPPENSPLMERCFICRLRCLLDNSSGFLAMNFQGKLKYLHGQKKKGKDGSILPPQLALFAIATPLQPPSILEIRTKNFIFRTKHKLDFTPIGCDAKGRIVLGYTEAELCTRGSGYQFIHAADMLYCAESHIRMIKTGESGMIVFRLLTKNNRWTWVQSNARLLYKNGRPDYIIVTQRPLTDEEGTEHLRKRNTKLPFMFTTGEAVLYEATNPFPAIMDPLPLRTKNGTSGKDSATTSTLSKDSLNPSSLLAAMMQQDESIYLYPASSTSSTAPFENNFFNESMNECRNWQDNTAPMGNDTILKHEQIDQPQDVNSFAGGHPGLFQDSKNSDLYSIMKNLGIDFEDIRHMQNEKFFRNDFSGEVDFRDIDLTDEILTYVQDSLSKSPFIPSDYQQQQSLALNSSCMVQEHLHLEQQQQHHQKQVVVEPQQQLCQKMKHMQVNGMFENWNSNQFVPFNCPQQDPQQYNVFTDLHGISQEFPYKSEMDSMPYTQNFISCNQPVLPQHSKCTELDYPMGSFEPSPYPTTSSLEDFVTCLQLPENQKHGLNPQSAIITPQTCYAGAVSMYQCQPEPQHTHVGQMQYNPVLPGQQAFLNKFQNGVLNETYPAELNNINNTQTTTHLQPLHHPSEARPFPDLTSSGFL
Peroxisome proliferator-activated receptor gamma (Homo sapiens), sequence (P37231 whole entry, looked up): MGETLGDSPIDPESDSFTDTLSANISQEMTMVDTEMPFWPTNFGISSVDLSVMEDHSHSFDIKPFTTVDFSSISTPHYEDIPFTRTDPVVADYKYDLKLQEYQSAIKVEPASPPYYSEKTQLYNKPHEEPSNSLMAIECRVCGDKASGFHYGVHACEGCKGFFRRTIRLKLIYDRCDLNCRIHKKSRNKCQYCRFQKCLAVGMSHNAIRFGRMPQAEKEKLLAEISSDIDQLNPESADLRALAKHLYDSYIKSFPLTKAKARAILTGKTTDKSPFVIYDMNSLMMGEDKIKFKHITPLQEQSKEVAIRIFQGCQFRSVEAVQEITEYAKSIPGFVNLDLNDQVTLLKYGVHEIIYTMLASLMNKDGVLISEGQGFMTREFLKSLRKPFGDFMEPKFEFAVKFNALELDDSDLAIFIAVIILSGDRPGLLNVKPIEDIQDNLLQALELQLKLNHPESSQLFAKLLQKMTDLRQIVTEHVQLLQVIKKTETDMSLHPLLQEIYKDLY

COC(=O)N(OC)c1ccccc1COc1ccn(-c2ccc(Cl)cc2)n1
active: [4] 0.433 µM | [5] 43.3 µM
inactive: [1] | [2] | [3] | [6]

COP(=O)(OC)O/C(=C\Cl)c1cc(Cl)c(Cl)cc1Cl
inactive: [1] | [2] | [6] | [8]
active: [7] 4.9 µM

C#CCC1=C(C)C(OC(=O)C2C(C=C(C)C)C2(C)C)CC1=O (centres undefined)
inactive: [1] | [2] | [9] | [5] | [6]

c1ccc(Nc2ccc(Nc3ccccc3)cc2)cc1
inactive: [2]
active: [5] 60.9 µM | [6] 24.4 µM

CCC(OC(C)=O)C(CC(C)NC)(c1ccccc1)c1ccccc1 (centres undefined)
active: [2] 69.2 µM | [5] 77.6 µM
inactive: [1] | [6]

CCC(C)c1cccc(C(C)CC)c1O (centres undefined)
inactive: [2] | [3] | [7] | [9] | [5] | [6]

C[C@@H]1CC2=CC(=O)CC[C@@H]2[C@H]2CC[C@@]3(C)[C@@H](CC[C@]3(C)O)[C@@H]21
inactive: [7] | [5] | [6] | [8]

Cc1ccc([N+](=O)[O-])[c]2c1[O][Hg]2
active: [9] 2.98 µM | [5] 4.22 µM | [6] 5.31 µM

CO/N=C(\C(=O)OC)c1ccccc1CO/N=C(\C)c1cccc(C(F)(F)F)c1
inactive: [1] | [2] | [6]

CC(=O)[O-].CC(=O)[O-].CC(=O)[O-].[Cr+3]
inactive: [1] | [2] | [9] | [5] | [6]

CC1=C2C[C@H]3[C@@H](CC=C4C[C@@H](O)CC[C@@]43C)[C@@H]2CC[C@]12O[C@@H]1C[C@H](C)CN[C@H]1[C@H]2C
inactive: [1] | [3] | [9] | [5] | [6] | [8]

CCn1cc[n+](C)c1 (tested in a mixture with another compound)
inactive: [2] | [9] | [4] | [5] | [6]

c1ccc(N=NNc2ccccc2)cc1
active: [1] 10 µM and 34.4 µM | [4] 9.69 µM
inactive: [9] | [5] | [6] | [8]

CCCCCCCc1ccc(O)cc1
inactive: [1] | [2] | [3] | [9] | [6] | [8]

Nc1nc(N)c(N)c(N)n1
inactive: [2] | [3] | [7] | [9] | [4] | [5] | [6] | [8]

c1ccc2c(c1)cc1ccc3cccc4ccc2c1c34
inactive: [9] | [5] | [6]

CC(Cc1ccccc1)N(C)Cc1ccco1 (centres undefined)
inactive: [7] | [9] | [4] | [5] | [6] | [8]

O=c1[nH]c2cc(Cl)ccc2n1C1CCNCC1
inactive: [7] | [5] | [6] | [8]

Cc1cc(C2CC2)nc(Nc2ccccc2)n1
inactive: [2] | [3] | [9] | [5] | [6]
active: [4] 27.3 µM

O=Cc1ccccc1
inactive: [2] | [9] | [4] | [5] | [6] | [8]

CC[N+]1(CC)CCC(OC(=O)C(O)(c2ccccc2)c2ccccc2)C1 (centres undefined)
inactive: [9] | [4] | [5] | [6] | [8]

CN1CCc2cc3c(cc2C1O)OCO3 (centres undefined)
active: [8] 39.1 µM
inactive: [1] | [5] | [6]
